Experimental findings from PubChem BioAssay AID1567 (National Center for Advancing Translational Sciences (NCATS), 2009) are described below.

Results filed as inconclusive are left out. Values without a mark were called inactive. Calls of active or inactive are those of the source. Calls come from the whole dose curve; as a rule, active = well fitted inhibition curve with a large enough effect; inconclusive = small, poorly fitted or top-dose-only effect, or effect the other way; inactive = no such curve, though single readings can be large or run the other way.

Chain of Thyroid hormone receptor beta (Homo sapiens) (P10828 whole entry, looked up): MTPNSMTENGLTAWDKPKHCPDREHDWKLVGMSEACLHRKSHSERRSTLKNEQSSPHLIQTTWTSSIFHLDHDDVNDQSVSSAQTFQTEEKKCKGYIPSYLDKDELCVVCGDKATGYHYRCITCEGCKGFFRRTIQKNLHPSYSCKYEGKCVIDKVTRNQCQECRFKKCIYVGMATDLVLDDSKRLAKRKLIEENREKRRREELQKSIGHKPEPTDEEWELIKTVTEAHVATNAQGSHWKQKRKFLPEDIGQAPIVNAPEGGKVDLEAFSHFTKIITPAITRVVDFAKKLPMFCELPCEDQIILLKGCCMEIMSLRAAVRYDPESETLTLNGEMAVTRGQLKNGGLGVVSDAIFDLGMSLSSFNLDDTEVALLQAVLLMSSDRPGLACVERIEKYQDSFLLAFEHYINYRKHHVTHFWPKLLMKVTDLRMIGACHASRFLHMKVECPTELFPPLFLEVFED

This experiment addresses Thyroid hormone receptor beta (Homo sapiens) (UniProt P10828). Briefly: Cell-based Gene Reporter Secondary Assay to Characterize qHTS Inhibitors of the Interaction of Thyroid Hormone Receptor and Steroid Receptor Coregulator 2. The note with it: WRO cells TRbeta TRE-luciferase, T3-stimulated, 16 h; series mostly up to 29.9 µM; activity change, negative = inhibition: at the top concentration. From the text: NIH Molecular Libraries Probe Production Network [MLPCN] NIH Chemical Genomics Center [NCGC] MLPCN Grant: DK058080 Assay Provider: R. Kip Guy, St. Jude Children's Research Hospital NCGC Assay Overview: Thyroid receptor (TR) regulates many homeostatic processes including basal metabolism, cardiovascular function, body weight, and lipid trafficking. TR modulators are potential therapeutics for obesity and hyperlipidemias but current thyroid analogs have undesirable side effects, particularly cardiac stimulation. This secondary assay characterized selected actives identified in the qHTS for Inhibitors of the Interaction of Thyroid Hormone Receptor and Steroid Receptor Coregulator 2. The human follicular thyroid carcinoma cell line WRO (kindly provided by Dr. M. D. Ringel) stably expresses TRbeta and a luciferase reporter gene fused to TR response element. The addition of T3 ligand elevates expression of the TRE luciferase reporter. This assay measures the transcriptional activity of compounds.
NCGC Assay Protocol Summary: Cells were maintained in RPMI 1640 culture medium supplemented with 10% heat-inactivated FBS, 0.33 mg/ml hygromycin, 0.33 mg/ml geneticin, 50 units/ml penicillin, 50 ug/ml streptomycin. Cells were harvested and resuspended at 330,000 cells/ml in assay medium (50% DMEM 50% F-12 medium without Phenol-Red (Cellgro #16-405-CV), L-glutamine, 10% heat inactivated and charcoal treated FBS, 100 uM non-essential amino acid, 50 units/ml penicillin, 50 ug/ml streptomycin). Cells were dispensed at 10,000 cells/30 ul/well into 384 well plates (Corning 3917) and incubated 12 h at 37 C and 5% CO2. Compounds and T3 (100nM final concentration) were added using a pin tool and plates were incubated 16 h incubation at 37 C and 5% CO2. Following incubation, plates were equilibrated at ambient temperature for 30 min, 30 ul of Bright-Glo (Promega) was added and luminescence was detected by an EnVision (PerkinElmer).
As for `Cc1nnc(SCC(=O)Nc2ccc(N(C)C)cc2)[nH]c1=O`, the “activity change, negative = inhibition” value was 7.12% [at 59.9 µM].
Turning to `C=CCSc1nnc2n(-c3ccccc3OC)c(=O)c3c4c(sc3n12)CCC4`, the “activity change, negative = inhibition” value was 0.913%.
Take `COc1ccc2ccc3c(c2c1)N=CC1(O3)N(C)c2ccccc2C1(C)C` (stereo not given): the “activity change, negative = inhibition” value was -22.8%.
The same measure, in the same setting: the figure for `CN1N=C(C(C)(C)C)CC1=O` is 8.94%.
With `Cc1ccc(OC(=S)Nc2ccc(O)cc2)cc1`, the “activity change, negative = inhibition” value is -22%.
As for `CC1=NN(Cc2ccccc2)C(=O)C1`, the “activity change, negative = inhibition” value was 23.4%.
Turning to `COc1cc(NCCCC(C)N)c2ncccc2c1` (stereo not given), the Potency was 3.16 µM (active).
On to `O=c1cc(C23CC4CC(CC(C4)C2)C3)[nH][nH]1`, for which the “activity change, negative = inhibition” value is 11.1%.
The same measure, in the same setting: the same measure for `Cn1c(NNC(=O)c2c(F)cccc2F)cc(=O)n(C)c1=O`: 1.12%; for `Cc1cccc(S(=O)(=O)c2cn(Cc3ccccc3)c3cc(N4CCC(C)CC4)c(F)cc3c2=O)c1`: 0.761% [at 59.9 µM].
With `CN1CCc2ccc3c4c2[C@]1(C)Cc1cccc(c1-4)OCO3`, the Potency was 7.94 µM (active).
For the compound `CCOc1cc(N2CCOCC2)c(OCC)cc1NC(C)C(=O)N1CCN(CC)CC1` (stereo not given), the “activity change, negative = inhibition” value is 12%.
Still for that read-out and setting: the figure for `Cc1nc2ccccc2n2c(O)c(CC(=O)O)cc12` is -9.96%; for `COc1ccc(-c2nc(CS(=O)CC(=O)NCc3ccccn3)c(C)o2)cc1` (stereo not given) it is -2.31%.
In the case of `CCOC(=O)C(NC(=O)Nc1ccc(O)cc1)(c1ccccc1)C(F)(F)F` (stereo not given), the “activity change, negative = inhibition” value was 24.2%.
Same read-out and setting: the same measure for `CCc1ccc2c(c1)c1nc(C)sc1n2CC`: 17.3%.
For `CCC(CNc1cc(OC)cc2cccnc12)NC1CCCCC1` (stereo not given), the Potency is 6.31 µM (active).
On to `CC(NC(=O)Nc1ccc(O)cc1)(C(F)(F)F)C(F)(F)F`, for which the “activity change, negative = inhibition” value was -0.554%.
Still for that read-out and setting: the figure for `Cc1cc(C)cc(OCC(=O)NCCc2nc3ccccc3[nH]2)c1` is 6.99% [at 59.9 µM]; for `Cn1cc(/C=C2\SC(=S)N(NC(=O)c3ccccc3)C2=O)c2ccccc21` it is 2.16%.
Turning to `Cc1ccc2c(CC(=O)Nc3c(C(=O)c4ccc(F)cc4)oc4ccccc34)coc2c1C`, the “activity change, negative = inhibition” value is 23.4% [at 59.9 µM].
Still for that read-out and setting: the figure for `O=C(O)[C@H]1CN(CCCP(=O)(O)O)CCN1` is -100% [at 59.9 µM]; for `O=C(Nc1nc2ccc(Cl)cc2s1)c1ccc(N2CCCCC2)c([N+](=O)[O-])c1` it is 19.6%.
With `CN1c2ccccc2C(C)(C)C12C=Nc1c(cc(N3CCOCC3)c3ccccc13)O2` (stereo not given), the “activity change, negative = inhibition” value is 13.7%.
On to `COc1cc(NC(C)CCCN)c2ncccc2c1` (stereo not given), for which the Potency was 22.4 µM (active).
As to `CN(C)c1cc(Cl)c2nonc2c1N`, the “activity change, negative = inhibition” value was 15.2%.
Same read-out and setting: the figure for `O=C(NNc1cc(N2CCOCC2)nc(N2CCOCC2)n1)c1ccc([N+](=O)[O-])cc1` is -19.3%.
For `CCOc1ccc(NC(=O)C(c2ccccn2)N(C(=O)CCl)c2ccc(F)cc2)cc1` (stereo not given), the “activity change, negative = inhibition” value is -6.26%.
Same read-out and setting: the figure for `C=CCNC(=O)/C(C#N)=C\c1cc(Cl)c(OCC)c(OC)c1` is -29.7%.
In the case of `CCCc1nc2c(=O)n(C)c(=O)nc-2n(C)n1`, the Potency is 0.794 µM (active).
On to `Nc1cnccc1C(=O)O`, for which the “activity change, negative = inhibition” value was -3.24%.
Still for that read-out and setting: the same measure for `Nc1cccnc1Sc1cc(Cl)c(Cl)cc1Cl`: -26.2%; for `CCOC(=O)c1cnc2nc(NCc3ccc(OC)c(OC)c3)[nH]n2c1=O`: -0.994%.
Turning to `CN1c2ccccc2C(C)(C)C12C=Nc1c(ccc3ccccc13)O2` (stereo not given), the Potency is 4.47 µM (active).
Same read-out and setting: the figure for `Nc1cc(-c2ccncc2)c[nH]c1=O` is 14.1 µM (active).
As for `CCOc1cc(C(c2c(C)[nH][nH]c2=O)c2c(C)[nH][nH]c2=O)ccc1OS(=O)(=O)c1ccc(C)cc1`, the “activity change, negative = inhibition” value was 18.7%.
In the case of `Cc1ccc(-c2nc(S(=O)(=O)c3ccc(F)cc3)c(SCC(=O)NCC3CCCO3)o2)cc1` (stereo not given), the “activity change, negative = inhibition” value is -6.71%.
Take `CCSc1ncc(Cl)c(C(=O)Nc2nc3ccc(OC)cc3s2)n1`: the “activity change, negative = inhibition” value is -4.44% [at 59.9 µM].
`CCC(NC(=O)Nc1ccc(O)cc1)(C(F)(F)F)C(F)(F)F`: the “activity change, negative = inhibition” value is 9.95%.
As for `CC1=NN(c2ccc(F)cc2)C(=O)C1C(c1cccc(O)c1)c1c(C)[nH]n(-c2ccc(F)cc2)c1=O` (stereo not given), the “activity change, negative = inhibition” value is -12.9%.
